In PubChem BioAssay (Tox21):
Records with an inconclusive call do not appear. Active and inactive are the calls of the source. Unless noted, calls come from the whole dose curve.

Tests used:
[1] = Nuclear factor erythroid 2-related factor 2/antioxidant responsive element (Nrf2/ARE) small molecule agonists: luciferase reporter gene qHTS assay in human keratinocytes (AID 1919969); note: nearly all actives have a fitted effect of over 35% in size; note: potency is the fitted concentration of half-maximal effect
[2] = target: Gonadotropin-releasing hormone receptor (Homo sapiens) (UniProt P30968); test: Human gonadotropin-releasing hormone receptor (GnRHR) small molecule agonists, calcium flux assay in GnRHR-HEK293 cells (AID 1920063); note: nearly all actives have a fitted effect of over 35% in size; note: potency is the fitted concentration of half-maximal effect
Gonadotropin-releasing hormone receptor (Homo sapiens), sequence (P30968 whole entry, looked up): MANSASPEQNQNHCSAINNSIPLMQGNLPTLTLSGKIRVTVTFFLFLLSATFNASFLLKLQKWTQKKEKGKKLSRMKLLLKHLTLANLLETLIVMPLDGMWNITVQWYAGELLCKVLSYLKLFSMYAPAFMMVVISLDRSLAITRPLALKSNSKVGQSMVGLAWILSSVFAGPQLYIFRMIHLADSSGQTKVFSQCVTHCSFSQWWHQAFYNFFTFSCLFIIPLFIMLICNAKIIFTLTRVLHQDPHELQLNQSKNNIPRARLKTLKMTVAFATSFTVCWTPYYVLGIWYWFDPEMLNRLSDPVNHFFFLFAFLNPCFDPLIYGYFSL
How it was run: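 Tox21-format agonist screen using human GnRHR-expressing HEK293 cells and a fluorescent calcium dye; kinetic 3-min fluorescence reading after compound addition, 15-point concentration series run in triplicate.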

[3] = G protein-coupled receptor (GPCR) small molecule agonists, calcium flux assay: HEK293 wild type cell line counter screen (AID 1920065)
How it was run: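 In this agonist-mode screen, ATP is the positive control and DMSO the vehicle. Cells grow 18 h before a 1 h dye incubation at 37 C; signal is taken at Ex/Em 480/540 over 3 min.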

[4] = p53 small molecule agonists, cell-based qHTS assay with human liver microsomes (AID 1963577)
How it was run: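 p53RE-bla cells, 4,000/well, compound added after 5 h, with human liver microsomes 0.5 mg/mL and NADPH 0.5 mg/mL final; 16 h at 37 C, then LiveBLAzer 2 h RT, fluorescence.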

[5] = p53 small molecule agonists, cell-based qHTS assay with human liver microsomes: qHTS cell viability counter screen (AID 1963579); note: nearly all actives have a fitted effect of over 45% in size
How it was run: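 p53RE-bla cells, 4,000/well, dosed 5 hours after plating, with human liver microsomes (0.5 mg/mL final) plus NADPH (0.5 mg/mL final), 16 hours at 37 C. Viability read as CellTiter-Glo luminescence after 30 min at room temperature.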

[6] = p53 small molecule agonists, cell-based qHTS assay with rat liver microsomes: qHTS cell viability counter screen (AID 1963580); note: nearly all actives have a fitted effect of over 45% in size; note: potency is the fitted concentration of half-maximal effect
How it was run: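 p53RE-bla HCT-116 cells were exposed 16 h at 37 C to compounds with rat liver microsomes (0.5 mg/mL) and NADPH (0.5 mg/mL). Viability was measured in the same wells as ATP content by CellTiter-Glo luminescence.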

[7] = p53 small molecule agonists, cell-based qHTS assay: qHTS cell viability counter screen (AID 1963581); note: nearly all actives have a fitted effect of over 45% in size; note: potency is the fitted concentration of half-maximal effect
How it was run: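 Compounds are pinned onto HCT-116 p53RE-bla cells and left 16 h at 37 C. Following the reporter FRET read, ATP is quantified by CellTiter-Glo luminescence after 30 min at room temperature.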

[8] = p53 small molecule agonists, cell-based qHTS assay (AID 1963582; active = well fitted activation curve with a large enough effect in the signal ratio in the repeat runs, not every such curve was filed as active; the % refers to the signal ratio; note: potency is the fitted concentration of half-maximal effect)
How it was run: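 Agonist activity was scored from beta-lactamase FRET fluorescence in p53RE-bla cells treated 16 h at 37 C with compounds in DMSO, substrate incubation being 2 h at room temperature.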

[9] = target: 5-hydroxytryptamine receptor 2A (Homo sapiens) (UniProt P28223); test: 5-hydroxytryptamine receptor 2A (HTR2A) small molecule antagonists, cell-based qHTS assay (AID 1963586); note: nearly all actives have a fitted effect of over 45% in size
5-hydroxytryptamine receptor 2A (Homo sapiens), sequence (P28223 whole entry, looked up): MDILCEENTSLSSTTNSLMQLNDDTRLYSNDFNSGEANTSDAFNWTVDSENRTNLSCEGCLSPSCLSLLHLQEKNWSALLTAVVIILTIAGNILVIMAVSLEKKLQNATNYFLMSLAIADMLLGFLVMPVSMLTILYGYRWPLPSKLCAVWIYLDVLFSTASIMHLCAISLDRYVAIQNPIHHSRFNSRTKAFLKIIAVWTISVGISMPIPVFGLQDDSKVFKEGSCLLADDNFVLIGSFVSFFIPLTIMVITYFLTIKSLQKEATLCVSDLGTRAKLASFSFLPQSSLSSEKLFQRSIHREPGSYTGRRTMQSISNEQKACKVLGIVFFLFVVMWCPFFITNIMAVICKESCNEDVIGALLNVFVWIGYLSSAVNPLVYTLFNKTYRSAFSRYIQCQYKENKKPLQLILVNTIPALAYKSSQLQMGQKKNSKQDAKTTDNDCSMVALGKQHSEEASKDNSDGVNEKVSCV
How it was run: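 Antagonist-mode intracellular calcium assay: DOI (4 nM) added after 5 min compound pre-incubation at room temperature to dye-loaded HTR2A-CHO cells. Fluorescence followed for 3 min, sampled every second.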

[10] = target: 5-hydroxytryptamine receptor 2A (Homo sapiens) (UniProt P28223); test: 5-hydroxytryptamine receptor 2A (HTR2A) small molecule agonists, cell-based qHTS assay (AID 1963587); note: nearly all actives have a fitted effect of over 30% in size; note: potency is the fitted concentration of half-maximal effect
How it was run: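 CHO cells stably expressing human HTR2A, plated 18 h, loaded with calcium dye 1 h at 37 C. Agonist mode: compounds added and intracellular calcium fluorescence recorded kinetically for 2 min at 1 sec intervals.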

[11] = target: Muscarinic acetylcholine receptor M1 (Homo sapiens) (UniProt P11229); test: Cholinergic receptor muscarinic 1 (CHRM1) small molecule antagonists, cell-based qHTS assay (AID 1963588); note: nearly all actives have a fitted effect of over 40% in size; note: potency is the fitted concentration of half-maximal effect
Muscarinic acetylcholine receptor M1 (Homo sapiens), sequence (P11229 whole entry, looked up): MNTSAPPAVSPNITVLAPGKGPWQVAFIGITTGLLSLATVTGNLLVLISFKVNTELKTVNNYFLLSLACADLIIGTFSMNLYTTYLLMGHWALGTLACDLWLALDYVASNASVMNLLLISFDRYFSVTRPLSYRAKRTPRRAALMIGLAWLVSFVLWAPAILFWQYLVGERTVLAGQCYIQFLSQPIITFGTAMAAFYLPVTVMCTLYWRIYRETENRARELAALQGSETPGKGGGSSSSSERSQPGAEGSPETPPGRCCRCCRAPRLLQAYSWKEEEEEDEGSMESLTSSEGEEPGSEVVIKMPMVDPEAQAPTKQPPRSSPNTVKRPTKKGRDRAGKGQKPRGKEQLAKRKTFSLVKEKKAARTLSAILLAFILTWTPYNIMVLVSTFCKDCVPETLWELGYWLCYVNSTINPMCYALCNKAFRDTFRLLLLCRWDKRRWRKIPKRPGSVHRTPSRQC
How it was run: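 CHRM1-CHO calcium-flux assay, antagonist mode. Cells were seeded 18 h, dye-loaded 1 h at 37 C and given compound for 5 min at RT, then acetylcholine was added at 50nM. FDSS fluorescence was read 3 min; 15 concentrations, three runs.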

[12] = target: Muscarinic acetylcholine receptor M1 (Homo sapiens) (UniProt P11229); test: Cholinergic receptor muscarinic 1 (CHRM1) small molecule agonists, cell-based qHTS assay (AID 1963589); note: nearly all actives have a fitted effect of over 35% in size
How it was run: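 Stable CHRM1-CHO cells (human receptor) were incubated 18 h, dye-loaded for 1 h at 37 C and exposed to test compounds for agonist activity, with calcium-dependent fluorescence followed kinetically.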

[13] = cAMP Responsive Elements (CRE) small molecule agonists, cell-based qHTS assay (AID 1963590)
How it was run: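 FRET-based beta-lactamase readout (LiveBLAzer B/G, 2 h RT) quantified CRE activation in HEK 293T CRE-bla cells after 3 h treatment with DMSO-dissolved compounds.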

[14] = target: Beta-2 adrenergic receptor (Homo sapiens) (UniProt P07550); test: Adrenergic beta2 receptor (ADRB2) small molecule antagonists, cell-based qHTS assay (AID 1963592); note: series mostly up to about 92 µM; nearly all actives have a fitted effect of over 50% in size
Beta-2 adrenergic receptor (Homo sapiens), sequence (P07550 whole entry, looked up): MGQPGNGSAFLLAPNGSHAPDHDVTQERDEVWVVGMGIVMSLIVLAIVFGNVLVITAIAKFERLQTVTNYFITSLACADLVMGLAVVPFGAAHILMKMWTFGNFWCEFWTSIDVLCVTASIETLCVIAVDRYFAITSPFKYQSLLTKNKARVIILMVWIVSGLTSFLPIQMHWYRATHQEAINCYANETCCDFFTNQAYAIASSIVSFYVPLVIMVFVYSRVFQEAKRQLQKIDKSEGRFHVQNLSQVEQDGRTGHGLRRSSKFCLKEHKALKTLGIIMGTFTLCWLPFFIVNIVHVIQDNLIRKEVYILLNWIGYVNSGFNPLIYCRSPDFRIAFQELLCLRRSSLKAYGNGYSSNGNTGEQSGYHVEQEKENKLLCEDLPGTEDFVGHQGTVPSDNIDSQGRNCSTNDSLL
How it was run: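 Cells (CHO, stable ADRB2 overexpression) incubated 18-20hr at 37C; compounds added from DMSO; agonist mix (1nM isoproterenol, 100uM IBMX, 25uM Ro-20-1724) added; 0.5hr RT; d2-cAMP and anti-cAMP-cryptate added; 1hr RT; 665/615 nm read.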

[15] = target: D(2) dopamine receptor (Homo sapiens) (UniProt P14416); test: Dopamine D2 receptor (DRD2) small molecule agonists, cell-based qHTS assay (AID 1963594); note: nearly all actives have a fitted effect of over 35% in size
D(2) dopamine receptor (Homo sapiens), sequence (P14416 whole entry, looked up): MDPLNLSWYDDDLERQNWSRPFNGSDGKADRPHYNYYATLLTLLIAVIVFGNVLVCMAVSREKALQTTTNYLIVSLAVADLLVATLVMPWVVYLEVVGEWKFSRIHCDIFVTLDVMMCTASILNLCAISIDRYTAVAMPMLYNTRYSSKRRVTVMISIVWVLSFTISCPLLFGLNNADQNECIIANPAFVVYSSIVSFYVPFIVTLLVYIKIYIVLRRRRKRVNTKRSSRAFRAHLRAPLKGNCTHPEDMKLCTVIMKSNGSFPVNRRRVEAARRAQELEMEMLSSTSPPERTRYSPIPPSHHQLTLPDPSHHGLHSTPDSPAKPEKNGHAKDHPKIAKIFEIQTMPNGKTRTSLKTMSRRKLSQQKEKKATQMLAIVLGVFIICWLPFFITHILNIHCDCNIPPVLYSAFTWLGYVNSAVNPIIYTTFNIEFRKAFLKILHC
How it was run: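 HEK293 cells stably expressing human DRD2, pre-treated with PDE inhibitor Ro20-1724 (0.1 mM final) and compound 10 min at room temperature, then stimulated with NKH477 (200nM […]) for 30 min. cAMP read by HTRF (665/620 nm).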

[16] = target: D(2) dopamine receptor (Homo sapiens) (UniProt P14416); test: Dopamine D2 receptor (DRD2) small molecule antagonists, cell-based qHTS assay (AID 1963595; active = well fitted inhibition curve with a large enough effect in the signal ratio in the repeat runs, with a control signal flat; the % refers to the signal ratio)
How it was run: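 Stable D2 receptor HEK293 line, 24 h after seeding. Compound preincubated 10 min, then quinpirole (12 nM) with forskolin analogue NKH477 (200 nM), 30 min, room temperature. Detection by time-resolved FRET of cAMP.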

[17] = target: KiSS-1 receptor (Homo sapiens) (UniProt Q969F8); test: Human kisspeptin (KISS1R) small molecule agonists, calcium flux assay in KISS1R-HEK293 cells (AID 1920064; active = well fitted activation curve with a large enough effect in the repeat runs; note: potency is the fitted concentration of half-maximal effect)
KiSS-1 receptor (Homo sapiens), sequence (Q969F8 whole entry, looked up): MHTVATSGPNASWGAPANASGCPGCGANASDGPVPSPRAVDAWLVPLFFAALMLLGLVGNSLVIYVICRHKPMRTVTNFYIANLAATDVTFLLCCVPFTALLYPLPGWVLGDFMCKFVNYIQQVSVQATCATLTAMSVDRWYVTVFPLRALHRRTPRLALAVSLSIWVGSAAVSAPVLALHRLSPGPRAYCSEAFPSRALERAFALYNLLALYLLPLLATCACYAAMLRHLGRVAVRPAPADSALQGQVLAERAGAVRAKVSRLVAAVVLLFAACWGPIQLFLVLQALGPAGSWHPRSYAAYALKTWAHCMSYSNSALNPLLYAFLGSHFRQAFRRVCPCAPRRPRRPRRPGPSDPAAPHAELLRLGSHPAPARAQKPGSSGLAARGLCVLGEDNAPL
How it was run: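 Intracellular calcium mobilization in KISS1R-HEK293 cells was recorded by fluorescence (Ex/Em 480/540) for 3 min following compound addition to cells pre-loaded 1 h with calcium dye.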

[18] = p53 small molecule agonists, cell-based qHTS assay with rat liver microsomes (AID 1963578)
How it was run: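 p53RE-bla cells, 4,000/well, pre-incubated 5 h, then given compounds plus rat liver microsomes (0.5 mg/mL final) and NADPH (0.5 mg/mL final). Incubation 16 h at 37 C; beta-lactamase reporter read by LiveBLAzer fluorescence after 2 h at room temperature.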

[19] = cAMP Responsive Elements (CRE) small molecule antagonists, cell-based qHTS assay (AID 1963591; active = well fitted inhibition curve with a large enough effect in the signal ratio in the repeat runs, not every such curve was filed as active; the % refers to the signal ratio)
How it was run: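 qHTS in CRE-bla HEK 293T cells: compound in DMSO, then 0.25 uM NKH477 (final), 3 h at 37 °C/5% CO2; beta-lactamase FRET read-out after 2 h substrate incubation.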

[20] = target: Beta-2 adrenergic receptor (Homo sapiens) (UniProt P07550); test: Adrenergic beta2 receptor (ADRB2) small molecule agonists, cell-based qHTS assay (AID 1963593); note: potency is the fitted concentration of half-maximal effect;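 for activation: CHO cells stably overexpressing human ADRB2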
How it was run: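 CHO cells stably over-expressing ADRB2 were plated overnight at 37C, then dosed with compounds plus a stimulation mix containing 100uM IBMX and 25uM Ro-20-1724 for 0.5hr at room temperature. cAMP was measured by HTRF competition, 1hr.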

Measured: Potency

CC(C)(Cl)[N+](=O)[O-]
not listed: [17] | [18] | [19] | [20]
inactive: all other assays above

C[C@]12CC[C@H](O)C[C@H]1CC[C@@H]1[C@@H]2C[C@@H](O)[C@]2(C)[C@@H](C3=CC(=O)OC3)CC[C@]12O
active: [1] 3.44 µM | [7] 1.82 µM
inactive: [17] | [3] | [4] | [18] | [9] | [10] | [11] | [12] | [15] | [16]

C[C@H](N)[C@H](O)c1ccc(O)c(O)c1
active: [20] 7.5 µM
not listed: [2] | [4] | [9] | [13] | [14] | [16]
inactive: all other assays above

CCCCCOC(=O)c1ccccc1C(=O)OCCCCC
not listed: [1] | [8]
inactive: all other assays above

O=[N+]([O-])O.O=[N+]([O-])O.[Cd]
active: [10] 38.9 µM
not listed: [1] | [4] | [8] | [9] | [16] | [18] | [19] | [20]
inactive: all other assays above

N#CCCC(Br)(C#N)CBr (stereo unspecified)
inactive: [4] | [18] | [5] | [6] | [7] | [11] | [13]
active: [2] 38.9 µM | [17] 54.9 µM

CC(=O)c1cc2c(cc1C)C(C)(C)C(C)CC2(C)C (stereo unspecified)
not listed: [1] | [3] | [13] | [20]
inactive: all other assays above

COCCOCCO
inactive: [2] | [17] | [3] | [11] | [13] | [19] | [14]
active: [6] 1.62 µM

CN1C(=O)C(O)N=C(c2ccccc2)c2cc(Cl)ccc21 (stereo unspecified)
active: [20] 31.7 µM
not listed: [1] | [4] | [5] | [6] | [8] | [9] | [13] | [18]
inactive: all other assays above

Cc1c(F)c(F)c(COC(=O)C2C(/C=C(\Cl)C(F)(F)F)C2(C)C)c(F)c1F (stereo unspecified)
not listed: [1] | [4] | [8] | [13] | [15] | [20]
inactive: all other assays above

Clc1ccc(-c2ccc(Cl)c(Cl)c2Cl)c(Cl)c1Cl
not listed: [1] | [8] | [13] | [14] | [15] | [20]
inactive: all other assays above

CCOC(=O)[C@]1(c2ccccc2)Oc2ccccc2[C@@H]1N
inactive: [2] | [17] | [3] | [5] | [7] | [9] | [10] | [12] | [14] | [15]
active: [11] 8.4 µM

Nc1c(Cl)c(Cl)c(Cl)c(Cl)c1Cl
not listed: [1] | [4] | [8] | [9] | [15] | [18] | [19] | [20]
inactive: all other assays above

N#C/C=C/C#N
active: [8] 30.2 µM
not listed: [1] | [7] | [18] | [19] | [20]
inactive: all other assays above

COP(=S)(OC)Oc1ccc([N+](=O)[O-])cc1Cl
not listed: [1] | [4] | [14] | [18] | [20]
inactive: all other assays above

CCC(C)c1cccc(C(C)CC)c1O (stereo unspecified)
not listed: [1] | [6] | [9] | [11] | [13] | [19] | [20]
inactive: all other assays above

CC(C)CCCCCCCOP(=O)(Oc1ccccc1)Oc1ccccc1
inactive: [2] | [17] | [3] | [5] | [6] | [10] | [19] | [14] | [15] | [16]
